These results are taken from doi:10.1101/2024.03.05.583629.

The assay deals with pT7_6His-AlfaTag-ZIF268 (human, UniProt P18146 335-423). As to the kind of experiment: PADIT-seq. As to conditions: dsDNA, one strand shown.
Turning to “CTCGAGGATATCAAGATCTGGCCTCGGCTACCCACGCGGAACCTCTAGCTAGCCGACTCACTATAGGGATAATCGCCCTGAGCAAAGACC”, the binding signal stood at 0.362 ± 0.0981 log2FC.
In the case of “CTCGAGGATATCAAGATCTGGCCTCGGCACCTGGGCGGGAACCTCTAGCTAGCCGACTCACTATAGGGATAATCGCCCTGAGCAAAGACC” it was 0.068 ± 0.0997 log2FC; in that of “CTCGAGGATATCAAGATCTGGCCTCGGCTGGTGGGCGGGAACCTCTAGCTAGCCGACTCACTATAGGGATAATCGCCCTGAGCAAAGACC”, 1.81 ± 0.0735 log2FC.
In the case of “CTCGAGGATATCAAGATCTGGCCTCGGCGCGTGGAGAGGAACCTCTAGCTAGCCGACTCACTATAGGGATAATCGCCCTGAGCAAAGACC” it was 0.18 ± 0.105 log2FC.
“CTCGAGGATATCAAGATCTGGCCTCGGCGCGTGGGCTGGAACCTCTAGCTAGCCGACTCACTATAGGGATAATCGCCCTGAGCAAAGACC” returned a binding signal of 2.62 ± 0.0973 log2FC.
The sequence “CTCGAGGATATCAAGATCTGGCCTCGGCCGCCCAAAAGGAACCTCTAGCTAGCCGACTCACTATAGGGATAATCGCCCTGAGCAAAGACC” had a binding signal of 0.0465 ± 0.0996 log2FC.
In the case of “CTCGAGGATATCAAGATCTGGCCTCGGCCCGTGGGCGGGAACCTCTAGCTAGCCGACTCACTATAGGGATAATCGCCCTGAGCAAAGACC” it was 3.06 ± 0.0841 log2FC; in that of “CTCGAGGATATCAAGATCTGGCCTCGGCGCGTGGCCCGGAACCTCTAGCTAGCCGACTCACTATAGGGATAATCGCCCTGAGCAAAGACC”, 0.0738 ± 0.102 log2FC.
As for “CTCGAGGATATCAAGATCTGGCCTCGGCGCGTGCGCGGGAACCTCTAGCTAGCCGACTCACTATAGGGATAATCGCCCTGAGCAAAGACC”, the binding signal is 0.264 ± 0.107 log2FC.
In the case of “CTCGAGGATATCAAGATCTGGCCTCGGCGCGGAGGCGGGAACCTCTAGCTAGCCGACTCACTATAGGGATAATCGCCCTGAGCAAAGACC” it was 1.88 ± 0.11 log2FC.
In the case of “CTCGAGGATATCAAGATCTGGCCTCGGCGCGTGGATGGGAACCTCTAGCTAGCCGACTCACTATAGGGATAATCGCCCTGAGCAAAGACC” it was 0.000457 ± 0.106 log2FC; in that of “CTCGAGGATATCAAGATCTGGCCTCGGCCGCCCAAACGGAACCTCTAGCTAGCCGACTCACTATAGGGATAATCGCCCTGAGCAAAGACC”, 0.0706 ± 0.0989 log2FC.
